Results filed as inconclusive are left out. Calls of active or inactive are those of the source. The call rests on the fitted dose curve; in most records, active means well fitted inhibition curve with a large enough effect; inconclusive means small, poorly fitted or top-dose-only effect; inactive means no such curve, though single readings can be large or run the other way.
Potency means the concentration at half of the fitted maximal effect.

This test is described as follows: BET inhibitor-based combinations targeting novel dependencies in MECOM-rearranged (r) AML: MV-4-11 cell line (AID 2202233). Further: nearly all actives have a fitted effect of over 45% in size.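 On viability, % of control: plate controls were DMSO for no effect and blank wells for full effect.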 Conditions: MV-4-11 AML viability, CellTiter-Glo luminescence, 48 h; series mostly up to 46 µM; viability, % of control: at the top concentration. The procedure, abridged: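 Luminescent ATP readout (CellTiter-Glo, 15 min at room temperature) after 48 hr drug exposure gave viability. Dose-response curves, normalized to DMSO and empty-well controls, were summarized as area under the curve and its mean-centred Z-score.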
For orientation: In ATP-based viability assays light output follows the ATP content of the culture.
In the case of `O=C(Nc1ncc(SCCN2CCCC2)s1)[C@]1(c2ccc(S(=O)(=O)C3CC3)cc2)C[C@H]1C1CCCCC1`, the Potency is 11.8 µM (active). Consider `Nc1ncc(C(=O)NC2CN(C(=O)C3CC3)C2)c2ccc(-c3cccc(F)c3)nc12`, for which the Potency was 10.5 µM (active).

Consider `N#CCC1(n2cc(-c3ncnc4[nH]ccc34)cn2)CN(C2CCN(C(=O)c3ccnc(C(F)(F)F)c3F)CC2)C1`, for which the Potency is 16.6 µM (active). The same measure, in the same setting: as for `O=C(O)C[C@H]1CCc2c1[nH]c1ccc(OCc3ccc(C4CCCC4)c(C(F)(F)F)c3)cc21`, the figure is 5.9 µM (active); as for `COC1CC(C(=O)c2ccc3c(N)ncc(-c4ccc(-c5cnn(C)c5)cc4)c3n2)C1` (stereo not given), 2.95 µM (active). Still for that read-out and setting: as for `CCc1ccc(N(CC(C)C)S(=O)(=O)c2ccc(OCC3CCOCC3)c(CO)c2)cc1`, the figure is 18.6 µM (active).

On to `Cc1ccc2nc(NCCN)c3ncc(C)n3c2c1`, for which the Potency was 4.68 µM (active). Same read-out and setting: as for `COc1ccc(-c2oc3ncnc(N)c3c2-c2ccc(NC(=O)Nc3cc(C(F)(F)F)ccc3F)cc2)cc1`, the figure is 0.372 µM (active); as for `C=C[C@@H]1CN2CCC1C[C@H]2[C@H](O)c1ccnc2ccc(OC)cc12` (stereo not given in full), 16.6 µM (active). The same measure, in the same setting: as for `O=C(NC1CC1)c1cccc(-c2ccc3c(NC(=O)C4CC4)n[nH]c3c2)c1`, the figure is 8.33 µM (active); as for `COc1cc(C(=O)NC(N)=Nc2ccc(C)c(NC(=O)c3ccc(-c4ccccc4)cc3)c2)cc(OC)c1OC`, 18.6 µM (active).

As for `COc1ccc2c(c1)c(C1=C(c3c[nH]c4ccccc34)C(=O)NC1=O)cn2CCCN(C)C`, the Potency was 0.372 µM (active).

On to `C[C@@]12O[C@@H](C[C@]1(O)CO)n1c3ccccc3c3c4c(c5c6ccccc6n2c5c31)CNC4=O`, for which the Potency was 0.0118 µM (active). Same read-out and setting: the value for `Cn1cc(-c2ccc(-c3cncc(Cl)c3N3CCC4(CCNC4=O)CC3)cc2)cn1` was 14.8 µM (active). As to `C=CCN(/C=C1\C(=O)O[C@@H](COC)[C@]2(C)C1=C(O)C(=O)C1=C2[C@@H](OC(C)=O)C[C@]2(C)C(=O)CC[C@H]12)CC=C`, the Potency is 20.9 µM (active). As to `NS(=O)(=O)Oc1ccc2c3c(c(=O)oc2c1)CCCCC3`, the “viability, % of control” value is 92.6% (inactive).

In the case of `[O-][n+]1cccc(-c2nc3c(Cl)cccc3cc2[C@@H](Nc2ncnc3cccnc23)C(F)(F)F)c1`, the Potency is 8.33 µM (active).

On to `CO[C@H]1/C=C/O[C@@]2(C)Oc3c(C)c(O)c4c(O)c(c5c(nc6cc(C)ccn65)c4c3C2=O)NC(=O)/C(C)=C\C=C\[C@H](C)[C@H](O)[C@@H](C)[C@@H](O)[C@@H](C)[C@H](OC(C)=O)[C@@H]1C`, for which the “viability, % of control” value was 87.3% (inactive). Regarding `COc1cccc(-c2c(C)n(Cc3c(F)cccc3C(F)(F)F)c(=O)n(C[C@H](NCCCC(=O)O)c3ccccc3)c2=O)c1F`, the Potency result is “inactive”. Same read-out and setting: as for `N#Cc1ccc(-c2c(-c3ncn[nH]3)sc(N3CCOCC3)c2C#N)c(F)c1`, the figure is 5.9 µM (active); as for `CCN(CC)C(=S)SSC(=S)N(CC)CC`, 0.263 µM (active); as for `CCOC(=O)N[C@@H]1CC[C@@H]2[C@@H](C1)C[C@H]1C(=O)O[C@H](C)[C@H]1[C@H]2/C=C/c1ccc(-c2cccc(F)c2)cn1`, 26.3 µM (active). Same read-out and setting: as for `CCC(=O)N1CCOc2c(cc(-c3cc(OC)cc(OC)c3)cc2C(=O)N[C@H]2CCCN(C)C2)C1`, the figure is 10.5 µM (active); as for `COc1cc(N2CCN(C)CC2)ccc1Nc1ncc2c(n1)N(C)c1ccccc1C(=O)N2`, 18.6 µM (active); as for `CCC[C@H](Nc1nc(-c2ccc(NC(=O)NCC)c(OC)c2)ncc1C)c1cccnc1`, 0.0525 µM (active). Still for that read-out and setting: as for `Nc1nc(-c2nn(Cc3ccccc3F)c3ncccc23)ncc1C1CC1`, the figure is 1.18 µM (active); as for `Cc1ccc(NS(=O)(=O)c2cccc(C#N)c2)c2[nH]cc(C#N)c12`, 0.296 µM (active); as for `COC(=O)Nc1nc2ccc(S(=O)c3ccccc3)cc2[nH]1` (stereo not given), 16.6 µM (active). For the molecule `CC(C)NC(=O)C1CCC(n2c(NC(=O)c3ccc(F)cc3)nc3ccc(CN4CCC(C(C)(C)O)CC4)cc32)CC1` (stereo not given), the Potency is 1.82 µM (active). The same measure, in the same setting: as for `OC1CCC(Oc2cccc3cnc(Nc4ccc5nc[nH]c5c4)nc23)CC1` (stereo not given), the figure is 0.0525 µM (active).

Take `CC(C)n1cc(-c2ccc3c(c2)N(C)CC3)c2c(NS(=O)(=O)c3ccn(C)n3)ccnc21`: the “viability, % of control” value was 105% (inactive).

`Cc1ccc(-n2nc(C(C)(C)C)cc2NC(=O)NCc2cc(F)ccc2Oc2ccc3c(cnn3CCO)c2)cc1`: the Potency is 18.6 µM (active). On the same count and under the same terms, the value for `CN(C)CCOc1ccc(-c2nc(-c3ccc4c(c3)CC/C4=N\O)c(-c3ccncc3)[nH]2)cc1` was 16.6 µM (active).

Take `Cc1c(NC(=O)c2cc(C(N)=O)nc3cc(F)ccc23)c(C(F)(F)F)nn1Cc1ccc(C(C)(C)C)cc1`: the “viability, % of control” value is 81% (inactive).

On to `COc1cc(OC)cc(N2CCN(C(=O)Nc3nc4cc(F)ccc4nc3OC)CC2)c1`, for which the Potency is 0.934 µM (active). The same measure, in the same setting: as for `CC(C)Oc1ccc(C(=O)N[C@H](CNC(=O)CN(C)C)Cc2ccc(-c3cn4cccc([C@H](C)O)c4n3)cc2)cc1Cl`, the figure is 0.166 µM (active). Same read-out and setting: as for `O=C(NC[C@H](O)CO)c1ccncc1Nc1ccc(I)cc1F`, the figure is 5.9 µM (active); as for `N#C/C(=C(/N)Sc1ccc(N)cc1)c1ccccc1C(F)(F)F`, 18.6 µM (active). Consider `COc1cc(C(C)C)c2c(c1)S(=O)(=O)N(COc1cc(=O)n3cccc(OCCN4CCCCC4)c3n1)C2=O`, for which the Potency is 23.5 µM (active). Still for that read-out and setting: as for `CCN(C(=O)c1c(O)c2c(Cl)cccc2n(C)c1=O)c1ccccc1`, the figure is 14.8 µM (active).
